Screens as filed in PubChem.
Pol beta inh: blocks human DNA polymerase beta activity; P06746; Pol beta primer extension/strand displacement, fluorescence kinetic; Potency, µM (series often up to 114 µM), usual class: inhibitors; 1.3% of 340,000 active; AID 485314
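Enzyme-only controls used 10 nM Pol beta; buffer lacking enzyme served as negative control. Compound preincubated 15 min, then 50 nM substrate added; 0 and 10 min reads at room temperature.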
Pol iota inh: DNA polymerase iota (human) inhibition; Potency, µM (titrated, usually from 115 µM), usual class: inhibitors; Q9UNA4; Pol iota fluorescent replication assay, 10 min; 1% of 390,000 active
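Fluorescent replication assay read twice, at 0 min and 10 min after adding 50 nM (final) substrate. Enzyme (10 nM) and compounds were first incubated 15 min at room temperature; enzyme-free buffer wells were negative controls.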
Pol kappa inh-1: inhibitors of human DNA polymerase kappa; 0.53% of 400,000 active; purified Pol kappa, fluorescent DNA synthesis assay, 10 min; AID 588579; Potency, µM (doses to about 107 µM), most hits filed as inhibitors
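Pol kappa 10 nM + cpd, 15 min RT; start w/ substrate 50 nM final; fluorescence kinetic read, 0 and 10 min. Neg ctrl: buffer, no enzyme.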
Pol eta inh-1: DNA polymerase eta (human) inhibition | Potency, µM (series often up to 114 µM), hits mostly inhibitors | recombinant Pol eta, fluorescent DNA replication assay | 1.2% of 390,000 active | AID 588591 | Q9Y253
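Pol eta at 10 nM preincubated with compounds 15 min at room temperature; reaction started with fluorescent substrate (50 nM final) and read kinetically at 0 and 10 min.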
L3MBTL1 block: L3MBTL1 (human) inhibition; AlphaScreen L3MBTL1–H3K9me1 peptide binding; 0.66% of 230,000 active; Potency, µM (highest dose often 57.1 µM), hits mostly inhibitors; Q9Y468; note: nearly all actives have a fitted effect of over 60% in size
Target sequence (Q9Y468 whole entry, looked up): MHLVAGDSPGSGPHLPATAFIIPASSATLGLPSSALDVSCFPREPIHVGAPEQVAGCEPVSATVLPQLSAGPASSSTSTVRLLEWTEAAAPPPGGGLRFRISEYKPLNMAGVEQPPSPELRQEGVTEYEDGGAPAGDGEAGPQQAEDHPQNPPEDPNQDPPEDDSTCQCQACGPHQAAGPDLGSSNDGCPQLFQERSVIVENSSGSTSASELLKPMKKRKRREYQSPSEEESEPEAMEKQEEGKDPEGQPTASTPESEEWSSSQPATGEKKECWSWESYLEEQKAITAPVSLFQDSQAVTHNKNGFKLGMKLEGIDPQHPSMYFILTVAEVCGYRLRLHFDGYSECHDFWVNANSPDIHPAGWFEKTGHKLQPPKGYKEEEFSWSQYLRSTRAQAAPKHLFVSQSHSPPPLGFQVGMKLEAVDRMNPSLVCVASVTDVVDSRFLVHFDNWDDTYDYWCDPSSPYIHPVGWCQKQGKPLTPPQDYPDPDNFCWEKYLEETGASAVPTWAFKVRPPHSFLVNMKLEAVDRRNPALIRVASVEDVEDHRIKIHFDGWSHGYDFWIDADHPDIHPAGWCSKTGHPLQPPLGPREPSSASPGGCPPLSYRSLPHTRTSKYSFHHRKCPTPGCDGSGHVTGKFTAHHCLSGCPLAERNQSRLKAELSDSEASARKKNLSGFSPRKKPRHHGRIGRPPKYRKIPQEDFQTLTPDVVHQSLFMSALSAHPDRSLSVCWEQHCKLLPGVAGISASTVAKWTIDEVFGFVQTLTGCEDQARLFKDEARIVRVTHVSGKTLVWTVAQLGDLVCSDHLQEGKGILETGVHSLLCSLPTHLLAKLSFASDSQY
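AlphaScreen proximity signal between nickel-chelate acceptor and streptavidin donor beads (final 10 ug/mL) reports binding of 50 nM L3MBTL1 to 75 nM biotin-H3 K9me1 peptide; complex incubated with compounds 30 min at room temperature; cefsulodin titration as control.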
WRN helicase inh-1: blocks human WRN helicase | WRN helicase unwinding, fluorescent forked duplex, kinetic | Q14191 | 0.46% of 360,000 active | Potency, µM (highest dose often 114 µM), most hits filed as inhibitors; note: nearly all actives have a fitted effect of over 55% in size
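Screening of the MLSMR collection measured strand separation of a quenched forked DNA duplex (100 nM) by 20 nM WRN with 2 mM ATP, all final. Compounds were preincubated with enzyme 15 min at room temperature.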
PGK validate: TbPGK inhibition, hit validation. shares compounds with Pol kappa inh-1. TbPGK coupled GAPDH assay, Kinase-Glo luminescence. Potency, µM (highest dose often 57.5 µM), actives largely listed as inhibitors. 79% of 500 active. AID 686980; note: nearly all actives have a fitted effect of over 65% in size
Pol iota confirm: Human Pol iota inhibitor confirmatory assay; shares compounds with Pol kappa inh-1; Pol iota primer extension, TAMRA/BHQ fluorescence; Potency, µM, most hits filed as inhibitors; 77% of 1,500 active
Pol kappa inh-2: Pol kappa (human) inhibition, cherry-pick confirmation; shares compounds with Pol eta inh-1; purified Pol-kappa, fluorescent strand-displacement substrate; Potency, µM, most hits filed as inhibitors; 76% of 920 active
Pol eta inh-2: Pol eta (human) inhibition, cherry-pick confirmation; shares compounds with Pol eta inh-1; Pol eta primer extension, TAMRA/BHQ fluorescence, 10 min; Potency, µM, hits mostly inhibitors; 64% of 2,600 active
WRN helicase inh-2: WRN helicase inhibition, cherry-pick retest; 63% of 610 active; WRN helicase DNA unwinding, fluorescence kinetic; shares compounds with WRN helicase inh-1; Potency, µM (titrated, usually from 57.1 µM), most hits filed as inhibitors; AID 720497; note: nearly all actives have a fitted effect of over 65% in size
TO displacement: DNA binding via thiazole orange displacement | shares compounds with WRN helicase inh-1 | thiazole orange DNA binding displacement, fluorescence | Potency, µM (highest dose often 57.1 µM), actives largely listed as inhibitors | 10% of 610 active;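 note: drop in dye fluorescence marks compound binding to DNA; nearly all actives have a fitted effect of over 60% in size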
BLM counter: BLM helicase inhibition, WRN selectivity check; 60% of 610 active; shares compounds with WRN helicase inh-1; Recombinant BLM helicase DNA unwinding, red fluorescence; Potency, µM (series often up to 57.1 µM), most hits filed as inhibitors; AID 720503; note: nearly all actives have a fitted effect of over 60% in size
Numbers stand for hits; . = inactive; ? = inconclusive; / = no result shown. In the library only some 2.5% were active in any assay of this set; here they are far more common. Calls come from the whole dose curve; as a rule, active = well fitted curve in the direction sought with a large enough effect; inconclusive = small, poorly fitted or top-dose-only effect, or another doubt; inactive = no such curve, though single readings can be large; an effect the other way counts as inactive or inconclusive.

SMILES	Pol beta inh	Pol iota inh	Pol kappa inh-1	Pol eta inh-1	L3MBTL1 block	WRN helicase inh-1	Pol iota confirm	Pol eta inh-2	WRN helicase inh-2	TO displacement	BLM counter	others
CN(C)/C=C1\SC(=S)N(c2ccc(Br)cc2)C1=O	?	39.8µM	?	?	/	?	18.9	75.7	24.1µM	.	21.5µM
O=C(CSc1nc2ccccc2o1)N/N=C/c1ccc(O)c(O)c1	?	2.51µM	7.08µM	3.55µM	/	8.91µM	16.8	12	2.71µM	?	1.92µM	PGK validate=3.26µM;Pol kappa inh-2=8.44
Cc1n[nH]c(=S)n(NC(=O)/C=C/C(=O)Nn2c(=S)[nH]nc(C)c2=O)c1=O	20µM	?	8.91µM	8.91µM	?	17.8µM	21.2	9.53	?	.	21.5µM	PGK validate=20.6µM;Pol kappa inh-2=9.47
COc1cc2c(cc1NC(=O)CSc1nc3ccccc3[nH]1)oc1ccccc12	.	44.7µM	?	50.1µM	.	?	42.3	42.6	.	.	?
COc1ccc(NC(=O)C2Cc3ccccc3CN2S(=O)(=O)c2ccccc2)cc1OC (stereo not given)	.	.	.	.	/	/	/	/	/	/	/
C=CCN1C(=O)/C(=C2/Sc3ccccc3N2CCCS(=O)(=O)O)SC1=S	44.7µM	?	?	3.16µM	?	?	?	37.9	21.5µM	.	21.5µM
C=Cc1ccc(COC(=O)c2cn(CC)c3nc(C)ccc3c2=O)cc1	.	.	.	.	/	.	/	/	/	/	/
O=C(Nc1ccc2nc(-c3ccc4nc[nH]c4c3)[nH]c2c1)c1cccs1	4.47µM	1.12µM	35.5µM	20µM	.	39.8µM	?	?	21.5µM	.	24.1µM
O=C(NN1C(=O)/C(=C/C=C/c2ccco2)SC1=S)c1ccccc1O	1.12µM	1.26µM	3.98µM	1.12µM	1.26µM	10µM	2.67	3.38	3.04µM	?	8.57µM	PGK validate=9.19µM
O=C(O)Cc1ccc(N=Nc2c(O)c(C(=O)O)cc3ccccc23)cc1	31.6µM	7.94µM	?	7.08µM	25.1µM	25.1µM	21.2	21.3	19.2µM	?	17.1µM
CCCCNC(=O)C1CC(c2ccc(C(F)(F)F)cc2)=NO1 (stereo not given)	.	.	.	.	/	.	/	/	/	/	/
Cc1ccc(C(=O)Nc2ccc(F)cc2)o1	?	.	.	.	.	.	/	/	/	/	/
O=C(N/N=C/c1ccc(O)c(O)c1)N/N=C/c1ccc(O)c(O)c1	0.316µM	0.891µM	0.794µM	0.708µM	/	3.98µM	2.99	6.01	0.961µM	?	1.08µM	PGK validate=1.16µM;Pol kappa inh-2=2.12
CCOc1ccccc1-n1c(=O)c2ccccc2c2ccccc2c1=O	.	.	.	.	.	?	/	/	.	.	.
O=C(Nc1ccc2oc(-c3ccccc3)nc2c1)c1ccc2c(c1)OCCO2	.	.	.	.	.	.	/	/	/	/	/
C/C(N)=C(/C#N)C(=O)CSc1nnnn1-c1ccc(C)cc1	.	?	.	?	.	.	/	/	/	/	/
CC(C)CN(CCCNC(=O)CN1C(=O)COc2ccc(S(=O)(=O)N3CCC(C)CC3)cc21)CC(C)C	.	.	.	.	/	.	/	/	/	/	/
O=C(O)COc1ccc(/C=N/NC(=O)c2ccc(-c3csc(Nc4ccc(Cl)cc4)n3)cc2)cc1	?	2.82µM	7.94µM	2.51µM	/	12.6µM	2.99	10.7	4.29µM	5.41µM	0.857µM
Oc1c(C(Nc2nccs2)c2ccc(C(F)(F)F)cc2)ccc2cccnc12 (stereo not given)	.	.	.	.	/	.	/	/	/	/	/
COc1cccc2c(SCC(=O)N/N=C/c3ccc(O)c(O)c3)cc(C)nc12	2µM	11.2µM	12.6µM	7.94µM	.	20µM	29.9	19	4.82µM	?	4.82µM
O=C(O)CC(C(=O)O)N1C(=O)/C(=C/C=C/c2ccco2)SC1=S (stereo not given)	0.794µM	1.58µM	.	0.891µM	1.12µM	10µM	5.32	3.01	3.83µM	3.83µM	4.82µM	PGK validate=2.91µM
Oc1ccc(-c2cn3c(n2)SCC3)cc1O	1.26µM	2.51µM	7.08µM	2.82µM	/	4.74µM	9.47	3.38	?	.	17.1µM
COc1ccc2nc(C)cc(SCC(=O)N/N=C/c3ccc(O)c(O)c3)c2c1	2.24µM	15.8µM	28.2µM	4.47µM	.	14.1µM	?	23.9	4.82µM	?	6.07µM
Nc1nonc1-c1nc2ccccc2n1CC(=O)N/N=C/c1ccc(-c2cccc(C(=O)O)c2)o1	20µM	17.8µM	?	17.8µM	?	39.8µM	75.2	23.9	24.1µM	?	24.1µM
COC(C[C@H]1O[C@@H]1[C@@H](O)COCc1ccccc1)OC	.	.	.	.	/	.	/	/	/	/	/
O=C(Cn1c2ccccc2c(=O)c2ccccc21)N/N=C/c1cc([N+](=O)[O-])ccc1N1CCCCCC1	2.51µM	.	.	2.82µM	.	10.6µM	?	/	6.07µM	.	1.08µM
CC1=Nn2c(nnc2-c2ccccn2)SC1	.	.	.	.	.	.	/	/	/	/	/
